Measured values reported in PubChem BioAssay AID847 (SRMLSC, 2007).
About 190 (0.46%) of roughly 41,000 compounds were called active.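 Rule for the calls: active = viability at or below the median of all test compounds minus 3 SD, in both replicates if run twice (cut at about 45% in these data); inconclusive = duplicate replicates that disagree with each other; inactive = viability above that cutoff in every replicate.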 The entries come from a sample that favours actives as a whole.

Assay: viability loss of SK-BR-3 cells – cell-based, human, 24 h, primary screen (AID 847);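 note: 100% = median untreated cell wells and 0% = median positive control drug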
Settings: SK-BR-3 viability, CellTiter-Glo ATP luminescence, at 10 µM, active compounds read low

Compound | viability
CCCCNc1nc2c(c(=O)[nH]c(=O)n2C)n1CCOc1ccccc1 | 114% (inactive)
CCN1C(=O)CS/C1=N\c1nccs1 | 96% (inactive)
O.O.O.O=S(=O)([O-])OC[C@H]1O[C@@H](O[C@]2(COS(=O)(=O)[O-])O[C@H](OS(=O)(=O)[O-])[C@@H](OS(=O)(=O)[O-])[C@@H]2OS(=O)(=O)[O-])[C@H](OS(=O)(=O)[O-])[C@@H](OS(=O)(=O)[O-])[C@@H]1OS(=O)(=O)[O-].[Al] | 89.7% (inactive)
O=C(NCC1CCCO1)C(C(=O)c1ccccc1)n1cc(Cl)ccc1=O (stereo not given) | 87.7% (inactive)
Cc1cc(N2CCN(Cc3ccc4c(c3)OCO4)CC2)n2ncnc2n1 | 88.1% (inactive)
C[C@H](NC(=O)OC(C)(C)C)c1nnc(SCC(=O)Nc2ccc(Br)cc2)o1 | 91.1% (inactive)
O=C(Cn1c(=O)sc2ccccc21)Nc1ccc2c(c1)OCCO2 | 78.4% (inactive)
CC(C(=O)O)N1C(=O)c2cccc3cccc1c23 (stereo not given) | 91.2% (inactive)
NC(=O)C1CCN(C2OC(=O)c3ccccc32)CC1 (stereo not given) | 93.2% (inactive)
O=C(NC(c1ccccc1)c1ccccc1)N1CCN(CCO)CC1 | 93% (inactive)
CCOC(=O)c1nc(N)sc1C(=O)OCC | 82.9% (inactive)
CCc1nnc(NC(=O)CSc2nnc(COc3ccc(C#N)cc3)n2-c2ccccc2)s1 | 86% (inactive)
Cc1ccc2nc(NC3=NCN(CCc4ccccc4)CN3)nc(C)c2c1 | 95.4% (inactive)
C=CCNc1nnc(C)c2ccccc12 | 94.2% (inactive)
CCCOc1ccc(CN(CCO)CCO)cc1C(=O)OC | 94.7% (inactive)
CCn1cc(NC(=O)Nc2ccc(OC)c(OC)c2)c(C(N)=O)n1 | 90.8% (inactive)
Cc1ccc(C(=O)CS(C)(=O)=O)cc1 | 90.6% (inactive)
Cc1cc(NC(=O)CCC2COc3ccccc3O2)no1 (stereo not given) | 94.5% (inactive)
Cc1ccc(C)c(NC(=O)C2CCCN2C(=O)OC(C)(C)C)c1 (stereo not given) | 102% (inactive)
COCCNC(=O)c1ccccc1-c1nc(-c2ccccc2Cl)no1 | 94.6% (inactive)
COc1cc(-c2nc(S(=O)(=O)c3ccc(Cl)cc3)c(N(C)C)o2)cc(OC)c1OC | 75.4% (inactive)
O=C(CSc1nnc(Cc2ccccc2)n1-c1ccccc1)N1CCOCC1 | 87.4% (inactive)
COc1ccc(C(=O)Cn2nnc(-c3ccc(N4CCOCC4)cc3)n2)cc1OC | 88.3% (inactive)
O=C(NC1CCCC1)c1ccc(Br)s1 | 90.4% (inactive)
Cc1nc(N2CCCC2C(=O)O)c2oc3ccccc3c2n1 (stereo not given) | 101% (inactive)

Compound | viability
Cc1cc(C)cc(NC(=O)N2CCC(NC(=O)c3ccc(F)cc3)CC2)c1 | 103% (inactive)
COC(=O)C1(S(=O)(=O)C2(C(=O)OC)CCCC2)CCCC1 | 105% (inactive)
CCOC(=O)CCc1c(C)c2ccc(OCc3nn[nH]n3)c(C)c2oc1=O | 91.2% (inactive)
COc1ccccc1-n1nnnc1S(=O)(=O)Cc1ccc(Cl)cc1 | 95.1% (inactive)
COCCCNC(=O)c1c(F)c(F)c(F)c(F)c1F | 79.3% (inactive)
CCCOC(=O)C1=C(C)NC2=C(C(=O)C(C(=O)OC)C(C)C2)C1c1ccc(N(C)C)cc1 (stereo not given) | 89% (inactive)
COC(=O)c1cn(-c2ccccc2)nc1-c1cccnc1 | 119% (inactive)
Clc1ccc(CSc2nnc([C@@H]3CCCN3)o2)cc1 | 80.8% (inactive)
Cc1ccc(S(=O)(=O)NCc2nc3ccccc3c(=O)n2N)cc1 | 87.3% (inactive)
COc1ccc(Br)cc1/C=N/n1c(C)nnc1C | 96.9% (inactive)
CCS(=O)(=O)n1nc(-c2ccc(OC)cc2)nc1SC | 101% (inactive)
CC(C)OCCCNc1nc2c(c(=O)n(Cc3ccccc3F)c(=O)n2C)n1C | 68.2% (inactive)
O=C(c1cccs1)N1CCN(C(=O)N2CCOCC2)CC1 | 119% (inactive)
COc1ccc(S(=O)(=O)N2CCC(C(=O)N3CCOCC3)CC2)cc1OC | 101% (inactive)
COc1cc(OC)cc(C(=O)NCCSCc2ccco2)c1 | 80.3% (inactive)
Cn1c(SCC(=O)Nc2cccc(NC(=O)c3cccs3)c2)nnc1-c1ccncc1 | 91.4% (inactive)
CCOC(=O)CNC(=O)CSc1nnc(-c2cccc(OC)c2)n1CC | 104% (inactive)
O=C(OC(C(=O)NC1CCCC1)c1ccc(F)cc1)c1ccno1 (stereo not given) | 107% (inactive)
CC(C)C(c1nnnn1CCc1ccccc1)N1CCN(C(=O)c2ccco2)CC1 (stereo not given) | 102% (inactive)
C=CCSC1=C(C#N)C(c2cc(Br)c(O)c(OC)c2)CC(=O)N1 (stereo not given) | 86.3% (inactive)
CCC(=O)Nc1ccccc1C(=O)N1CCN(Cc2ccccc2)CC1 | 90.1% (inactive)
CCOc1cccc(-c2nn3c(-c4ccccn4)nnc3s2)c1 | 116% (inactive)
CCCC(C)n1[nH]c(=O)c2c(C)cc(C)nc21 (stereo not given) | 87% (inactive)
CC(=O)Oc1cccc(N2C(=O)C3CC=C(Cl)CC3C2=O)c1 (stereo not given) | 73.3% (inactive)
COc1ccc(N2CCN(CCNC(=O)c3nnc(Cc4c(F)cccc4Cl)o3)CC2)cc1 | 75% (inactive)

Compound | viability
COC(=O)[C@H](CCSC)NC(=O)Nc1ccc(OC)cc1 | 86.4% (inactive)
O=C(CCCC(=O)N(CC(=O)NC1CCCC1)Cc1ccccc1Cl)Nc1ccccn1 | 73.7% (inactive)
Cc1nc2nc(CSc3nc4ccccc4s3)cc(=O)n2[nH]1 | 94.5% (inactive)
CC(C)=C(NC(=O)c1ccco1)C(=O)NCCc1nc2ccccc2[nH]1 | 122% (inactive)
Cc1cnc(NC(=O)CSc2nnc(-c3ccc(Cl)cc3Cl)n2N)s1 | 88.8% (inactive)
O=C(CSc1nc(-c2ccco2)cc(C(F)(F)F)n1)N1CCc2ccccc2C1 | 113% (inactive)
Cc1nc(NCCN)c(C#N)c2c1COC(C)(C)C2 | 85.4% (inactive)
COc1ccc(S(=O)(=O)N2CCOCC2)cc1C(=O)Nc1nc2ccccc2s1 | 87.8% (inactive)
O=C(O)c1ccc(F)c(S(=O)(=O)Nc2ccccc2)c1 | 99.6% (inactive)
c1ccc(-n2ncc3c(N4CCCC4)ncnc32)cc1 | 86.5% (inactive)
CCCN1C(=O)C(NC(C)=O)c2cc(OC)ccc21 (stereo not given) | 88.1% (inactive)
CN(C)Cc1c(C#N)c2ccccc2n1C | 99.7% (inactive)
CC(C)OC(=O)c1sc2nc3c(cc2c1N)C(=O)CCC3 | 70.8% (inactive)
CSc1nsc(SC)c1NC(=O)OC1CCCCC1 | 106% (inactive)
CCOc1cc(/C=N/O)cc(Br)c1OC | 90.1% (inactive)
CC1(C)CC(=O)C(C2=NC(C)(C)Cc3ccccc32)=C(O)C1 | 99.5% (inactive)
CCc1ccccc1NC(=O)CSc1nnc([C@@H](NC(=O)OC(C)(C)C)C(C)CC)o1 (stereo not given in full) | 89.6% (inactive)
O=C(Nc1c(C(=O)N2CCCCC2)cnn1-c1ccccc1)c1ccco1 | 81.5% (inactive)
Cc1nc2nc(COc3ccccc3)[nH]n2c(=O)c1Cc1ccccc1 | 85.2% (inactive)
CCCc1[nH]nc2c1C(C1CC=CCC1)C(C#N)=C(N)O2 (stereo not given) | 96.8% (inactive)
Cc1ccc(S(=O)(=O)NCC(=O)OCC(=O)N2CCc3ccccc32)cc1 | 75.8% (inactive)
CCc1ccc(-c2nnn(Cc3nn[nH]n3)n2)cc1 | 112% (inactive)
COc1ccc(N2CC(C)Cn3c2nc2c3c(=O)n(Cc3ccccc3F)c(=O)n2C)c(OC)c1 (stereo not given) | 89.5% (inactive)
Cc1ccccc1NC(=O)c1cnn(-c2ccccc2)c1NC(=O)c1ccco1 | 117% (inactive)
O=C1NC(c2cc3c(cc2Cl)OCO3)Oc2ccccc21 (stereo not given) | 110% (inactive)

Compound | viability
CC1(C)NC(=O)N(CCOc2cccc(Oc3ccccc3)c2)C1=O | 94.6% (inactive)
Cn1c2c(c(=O)n(C)c1=O)CN(Cc1ccco1)CN2 | 83.8% (inactive)
CCOC(=O)Cc1csc(NC(=O)CSc2nc(C)cc(=O)[nH]2)n1 | 43.4% (active)
Cc1cc(=O)[nH]c(SCC(N)=O)c1C#N | 121% (inactive)
C=CCNC(=O)c1ccc(C)c(Br)c1 | 74.5% (inactive)
CCOC(=O)Cc1csc(NC(=O)C(C)(C)C)n1 | 89.5% (inactive)
CC(=O)N(CN1C(=O)C2CC=CCC2C1=O)c1cccc(Cl)c1 (stereo not given) | 102% (inactive)
O=C(Cc1cccs1)N1CCCC(c2nc(-c3ccc(S(=O)(=O)N4CCCC4)cc3)no2)C1 (stereo not given) | 72.5% (inactive)
CSCCC(Nc1nc2ccccc2s1)C(=O)O (stereo not given) | 81.1% (inactive)
CN1CCN(S(=O)(=O)c2ccc(NC(=O)c3ccco3)cc2)CC1 | 85.4% (inactive)
CCOC(=O)c1ccccc1NC(=O)CC1Nc2ccccc2NC1=O (stereo not given) | 47.2% (inactive)
Cc1ccn2cc(C(=O)NC3CCN(Cc4ccccc4)CC3)nc2c1 | 81% (inactive)
CCOC(=O)[C@H]1CCC[C@@H](NS(=O)(=O)c2ccc(NC(C)=O)cc2)C1 | 73.8% (inactive)
CC(=O)CSc1nnc(CSc2ncccn2)n1C1CCCCC1 | 77.2% (inactive)
Cc1ccc(S(=O)(=O)N2CCC(C(=O)N[C@@H](C)C(=O)NCCc3ccccc3)CC2)cc1 | 100% (inactive)
CC(c1ccccc1)n1c(NCCCn2ccnc2)nc2c1c(=O)[nH]c(=O)n2C (stereo not given) | 62.8% (inactive)
O=C(Nc1nc2cc3c(cc2s1)OCCO3)c1cccc(S(=O)(=O)N2CCOCC2)c1 | 79.5% (inactive)
O=C1CCC(=O)N1CCOP1(=O)COc2ccccc2OC1 | 98.7% (inactive)
Cc1nc2nc3c(cn2n1)C(=O)CC(c1ccccc1)C3 (stereo not given) | 109% (inactive)
CCOC(=O)c1c(C)n(C)c2ccc(OC)c(NC(=O)CN3CCC4(CC3)OCCO4)c12 | 88.1% (inactive)
Cc1ccc(C(C)C)c(OCc2nnc(SCC(=O)Nc3nccs3)n2C)c1 | 92.6% (inactive)
Cc1ccc2c(c1)c1ncn(CCC3=CCCCC3)c(=O)c1n2C | 85.3% (inactive)
CC(=O)Nc1cccc2c1[n+]([O-])c(C)c(C)[n+]2[O-] | 115% (inactive)
Cc1cc(C)c2cc(CN(Cc3cccs3)Cc3nnnn3CC3CCCO3)c(=O)[nH]c2c1 (stereo not given) | 83.1% (inactive)
CCOC(=O)Cn1c(SC)nc2sc3c(c2c1=O)CC(C)(C)OC3 | 93.7% (inactive)
